Data as given in ChEMBL document CHEMBL4513135, “CO-ADD screening of IQOG CSIS (Spain) compounds”.
Where “and” joins values, the source holds several entries; their conditions need not be identical. Equal values may be shown once. Measured potencies and affinities stand elsewhere.

What was measured:
Staphylococcus aureus = conditions: Concentration 32 ug.mL-1, ASSAY_TEST Inhibition of Bacterial Growth, detection method Absorption (OD600), MEDIA CAMHB, plate type 384well, NBS, CORNING #3640, time 18 hr
Escherichia coli = conditions: Concentration 32 ug.mL-1, ASSAY_TEST Inhibition of Bacterial Growth, detection method Absorption (OD600), MEDIA CAMHB, plate type 384well, NBS, CORNING #3640, time 18 hr

Row | SMILES | Inhibition (Staphylococcus aureus) [%] | Inhibition (Escherichia coli) [%] | Inhibition (Staphylococcus aureus; 32 ug/mL) | Inhibition (Escherichia coli; 32 ug/mL)
1 | C/C(Cc1ccccc1)=N\NC(=O)c1c[nH]c2ccccc12 | 5.98 | 14.48 |  | 
2 | COc1ccc(-c2c(C#N)c(=O)oc3c2ccc2ccccc23)cc1 |  |  | 29.57% and 19.64% | -26.6% and -23.12%
3 | CC1Cc2c(nc3c(c2N)CCCC3)NC1=O (configuration not stated) | 29.78 | -3.82 |  | 
4 | Cc1ccc(CNNC(=O)c2c[nH]c3ccccc23)cc1 | -8.4 | -3.7 |  | 
5 | N#Cc1c(Cl)nc(Cl)c(C#N)c1-c1ccccc1 | 37.97 | -3.96 |  | 
6 | CC(=O)Nc1nc(Cl)c(C#N)c(-c2ccccc2)c1C#N | 21.15 | -6.98 |  | 
7 | O=C(Cc1c[nH]c2ccccc12)NNCCc1ccccc1 | 4.22 | 5.19 |  | 
8 | COc1nc2nc3c(c(N)c2cc1C#N)CCCC3.Cl | 7.17 | -4.74 |  | 
9 | C#CCNC(=O)c1cc2cc(OCCCC3CCN(Cc4ccccc4)CC3)ccc2[nH]1 | 18.56 | -12.4 |  | 
10 | N#CC1=C(N)Oc2ccc3ccccc3c2C1c1cccc([N+](=O)[O-])c1 (configuration not stated) | 31.47 | -6.29 |  | 
11 | O=C(Cc1cccc2ccccc12)N/N=C/c1c[nH]c2ccccc12 | 12.36 | 15.45 |  | 
12 | C=CCNc1[nH]c2ccc(O)cc2c1C#N | 32.95 | -4.66 |  | 
13 | C#CCNc1nc(OC)c(C#N)c(-c2ccccc2)c1C#N | 49.28 | -4 |  | 
14 | CCOC(=O)C1=C(C)Oc2nc3c(c(N)c2C1c1nccn1C)CCCCC3 (configuration not stated) | 10.64 | -6.7 |  | 
15 | CC(C)CC(C)NNC(=O)c1cc2ccccc2[nH]1 (configuration not stated) | -8.06 | -7.16 |  | 
16 | Cc1[nH]nc2c1C(c1cccc([N+](=O)[O-])c1)C(C#N)=C(N)O2 (configuration not stated) | 7.57 | 4.04 |  | 
17 | COC(=O)C(=Cc1ccccc1)NC(=O)c1ccccc1 | 11.82 | 6.08 |  | 
18 | C#CCN(C)c1nc(NCCCCC2CCN(Cc3ccccc3)CC2)c(C#N)cc1C#N | 0.89 | -7.65 |  | 
19 | CCCC(C)NNC(=O)Cc1c[nH]c2ccccc12 (configuration not stated) | 1.02 | -9.25 |  | 
20 | C#CCNC.O=C(O)C(=O)O | 24.36 | 23.06 |  | 
21 | CC(=O)N1CC(=O)NC1=S | 18.21 | 15.12 |  | 

Row | SMILES | Inhibition (Staphylococcus aureus) [%] | Inhibition (Escherichia coli) [%] | Inhibition (Staphylococcus aureus; 32 ug/mL) | Inhibition (Escherichia coli; 32 ug/mL)
22 | C#CCNc1nc(NCCC2CCN(Cc3ccccc3)CC2)c(C#N)cc1C#N | -4.51 | -8.4 |  | 
23 | Cc1nc2c3cnn(-c4ccccc4)c3ncn2n1 | 15.5 | 11.4 |  | 
24 | C1CNCCNCCNCCNC1 | 30 | 9.31 |  | 
25 | Cc1nc(Nc2ccccc2)c2c(C)nn(-c3ccccc3)c2n1 | 15.21 | 8.02 |  | 
26 | CCOc1nc(N)c(C#N)c(-c2ccccc2)c1C#N | 44.16 | -9.76 |  | 
27 | C=C1CN(C)c2c(C#N)c(-c3ccccc3)c(C#N)c(=O)n21 | 8.64 | -1.97 |  | 
28 | COC(=O)C(=Cc1ccc(OC)cc1)NC(C)=O | 16.29 | 8.29 |  | 
29 | C#CCN(C)Cc1cc2cc(O)ccc2n1C.Cl | 21.22 | -11.62 |  | 
30 | COc1ccc(C2c3c(ccc4ccccc34)OC(=N)C2(Br)C#N)cc1 (configuration not stated) | 26.69 | -14.26 |  | 
31 | Cl.Nc1c2c(nc3c1C(c1ccccc1)c1ccc4ccccc4c1O3)CCCC2 (configuration not stated) | 23.84 | 6.79 |  | 
32 | C#CCN(C)c1nc(NCCCC2CCN(Cc3ccccc3)CC2)c(C#N)cc1C#N | 1.12 | -10.35 |  | 
33 | CN(C)c1nc(Cl)c(C#N)c(-c2ccccc2)c1C#N | -17.89 | -6.44 |  | 
34 | N#Cc1cc(C#N)c(NC2CCN(Cc3ccccc3)CC2)nc1N |  |  | 23.9% and 14.84% | -6.37% and -14.46%
35 | CNC(=O)NC1(C(=O)O)CC1c1ccccc1 (configuration not stated) | 10.75 | 8.23 |  | 
36 | COc1ccccc1C1c2ccc3ccccc3c2OC(=NBr)C1(Br)C#N (configuration not stated) | 25.54 | -9.86 |  | 
37 | Cl.N#Cc1c(Cl)nc(N)nc1NCCO | -0.92 | -1.11 |  | 
38 | CCCC(=O)NCc1c(-c2ccc(Cl)cc2)nc2ccccn12 | 11.89 | 8.99 |  | 
39 | O=Cc1ccc(OCCO[N+](=O)[O-])cc1 | 6.78 | 18.31 |  | 
40 | CC(=O)NC(=Cc1ccccc1)C(=O)O | 13.69 | 10.22 |  | 
41 | CCOC(=O)c1cn(C)c2ccccc12 | 5.67 | 4.13 |  | 
42 | O=C(N/N=C/Cc1ccccc1)c1cc2ccccc2n1Cc1ccccc1 | 8.78 | 7.44 |  | 

Row | SMILES | Inhibition (Staphylococcus aureus) [%] | Inhibition (Escherichia coli) [%] | Inhibition (Staphylococcus aureus; 32 ug/mL) | Inhibition (Escherichia coli; 32 ug/mL)
43 | C=C1CN(C)c2c(C#N)cc(C#N)c(=S)n21 | 18.51 | -1.72 |  | 
44 | COc1ccc(C2c3ccc4ccccc4c3OC(=NBr)C2(Br)C#N)cc1 (configuration not stated) | 25.41 | -8.93 |  | 
45 | CC1=NC(=Cc2ccc([N+](=O)[O-])cc2)C(=O)O1 | 3.5 | -3.97 |  | 
46 | COc1ccc(-c2cc(-c3cc4c(C)cc(C)cc4nc3Cl)cc(=O)[nH]2)cc1 | 21.85 | -16.03 |  | 
47 | C#CCN(C)Cc1cc2cc(OC)ccc2n1C | 33.86 | -8.2 |  | 
48 | N#Cc1cc(C#N)c(N2CCCCC2)nc1Cl | 15.2 | 9.21 |  | 
49 | Cc1cnc(NC(=O)OC(C)(C)C)c(Br)c1 | 34.57 | -15.12 |  | 
50 | COc1nc2ccc(C)cc2cc1C=O | 18.14 | 18.17 |  | 
51 | OCc1c(-c2ccc(Br)cc2)nc2ccccn12 | 6.46 | 0.77 |  | 
52 | COC(=O)C(=Cc1ccc([N+](=O)[O-])cc1)NC(=O)c1ccccc1 | 7.69 | 6.65 |  | 
53 | C#CCN1CCc2nc3nc(N(C)C)c(C#N)cc3c(N)c2C1 | 32.37 | -3.45 |  | 
54 | Cc1ccc(C2c3ccc4ccccc4c3Oc3nc4c(c(N)c32)CCCC4)cc1.Cl (configuration not stated) | -4.06 | 12.44 |  | 
55 | O=C1NC(=S)N/C1=C\c1c[nH]c2ccccc12 | 7.26 | 6.43 |  | 
56 | O=C(O)C(=Cc1ccccc1)NC(=O)c1ccccc1 | 14.72 | 9.37 |  | 
57 | O=C1C=C(Nc2ccccc2)C(=O)N1c1ccccc1 | 3.04 | 4.55 |  | 
58 | N#CC1=C(N)Oc2c(ccc3ccccc23)C1c1ccc(O)cc1 (configuration not stated) | 21.57 | -18.15 |  | 
59 | O=C(O)c1cc2ccccc2[nH]1 [INDOLE-2-CARBOXYLIC ACID] | 5.6 | 18.03 |  | 
60 | CCOC(=O)C1=C(C)Oc2nc3c(c(N)c2C1c1ccccc1OC)CCC3 (configuration not stated) | 12.13 | 5.78 |  | 
61 | CCOc1nc2nc3c(c(N)c2cc1C#N)CCCC3 | -2.29 | -2.83 |  | 
62 | O=C1OC(c2ccc([N+](=O)[O-])cc2)=NC1=Cc1ccccc1 | 12.67 | 13.11 |  | 
63 | Cc1nn(-c2ccccc2)c2ncnc(NCc3ccccc3)c12 | 16.34 | 7.89 |  | 

Row | SMILES | Inhibition (Staphylococcus aureus) [%] | Inhibition (Escherichia coli) [%] | Inhibition (Staphylococcus aureus; 32 ug/mL) | Inhibition (Escherichia coli; 32 ug/mL)
64 | O=C(O)c1c[nH]c2ccccc12 | -3.47 | -2.29 |  | 
65 | COc1ccc(CNNC(=O)c2cc3ccccc3[nH]2)cc1O | 5.63 | 2.63 |  | 
66 | Cn1ccnc1C1C2=C(CC(C)(C)CC2=O)Oc2nc3c(c(N)c21)CCCC3 (configuration not stated) | 8.97 | -15.11 |  | 
67 | CC(=NNC(N)=O)c1c[nH]c2ccccc12 | 2.54 | 16.24 |  | 
68 | C#CCN(C)Cc1cc2cc(OCCCC3CCN(Cc4ccc(OC)c5ncccc45)CC3)ccc2n1C | 8.98 | -14.67 |  | 
69 | NNC(=O)c1c[nH]c2ccc(OCc3ccccc3)cc12 | 2.88 | 0.02 |  | 
70 | COc1ccc2cc(C3C4=C(CC(C)(C)CC4=O)Oc4nc5c(c(N)c43)CCCCC5)c(Cl)nc2c1 (configuration not stated) | 27.31 | 12.92 |  | 
71 | CC(C)NNC(=O)Cc1c[nH]c2ccccc12 | 11.42 | 9.11 |  | 
72 | C=C1CN(Cc2ccccc2)c2c(C#N)c(-c3ccccc3)c(C#N)c(=N)n21 | 44.91 | -0.81 |  | 
73 | C#CCNc1nc(N)c(C#N)cc1C#N | -1.17 | -11.19 |  | 
74 | CC(=O)NC=C1C(=O)OC(C)(C)OC1=O | 14.96 | 11.61 |  | 
75 | Cl.ClCCCN1CCCCC1 | 19.47 | 17.01 |  | 
76 | N#Cc1c(N)nc(N2CCOCC2)c(C#N)c1-c1ccccc1 | 7.58 | 0.53 |  | 
77 | CCOC(=O)c1c[nH]c2ccc(OC)cc12 | 4.86 | 9.94 |  | 
78 | CCOC(=O)c1cc2cc(OCc3ccccc3)ccc2[nH]1 | 7.82 | 5.9 |  | 
79 | COc1ccccc1C1c2ccc3ccccc3c2Oc2nc3c(c(N)c21)CCCC3 (configuration not stated) | 0.62 | 3.02 |  | 
80 | CCOC(=O)/C(C#N)=C\c1ccc(C)cc1 | 28.15 | 15.07 |  | 
81 | N#Cc1c(-c2ccccc2)c2c(ccc3ccccc32)oc1=O | 27.54 | 15.75 |  | 
